From the supplement of paper PMC10849652 come the findings set out here.

The full data set covers some 8,800 targets. This sample favours those with a hit. About 0.5% of all pairs of compound and target were hits.

Sequence of UniProt Q15334 (Q15334 whole entry, looked up): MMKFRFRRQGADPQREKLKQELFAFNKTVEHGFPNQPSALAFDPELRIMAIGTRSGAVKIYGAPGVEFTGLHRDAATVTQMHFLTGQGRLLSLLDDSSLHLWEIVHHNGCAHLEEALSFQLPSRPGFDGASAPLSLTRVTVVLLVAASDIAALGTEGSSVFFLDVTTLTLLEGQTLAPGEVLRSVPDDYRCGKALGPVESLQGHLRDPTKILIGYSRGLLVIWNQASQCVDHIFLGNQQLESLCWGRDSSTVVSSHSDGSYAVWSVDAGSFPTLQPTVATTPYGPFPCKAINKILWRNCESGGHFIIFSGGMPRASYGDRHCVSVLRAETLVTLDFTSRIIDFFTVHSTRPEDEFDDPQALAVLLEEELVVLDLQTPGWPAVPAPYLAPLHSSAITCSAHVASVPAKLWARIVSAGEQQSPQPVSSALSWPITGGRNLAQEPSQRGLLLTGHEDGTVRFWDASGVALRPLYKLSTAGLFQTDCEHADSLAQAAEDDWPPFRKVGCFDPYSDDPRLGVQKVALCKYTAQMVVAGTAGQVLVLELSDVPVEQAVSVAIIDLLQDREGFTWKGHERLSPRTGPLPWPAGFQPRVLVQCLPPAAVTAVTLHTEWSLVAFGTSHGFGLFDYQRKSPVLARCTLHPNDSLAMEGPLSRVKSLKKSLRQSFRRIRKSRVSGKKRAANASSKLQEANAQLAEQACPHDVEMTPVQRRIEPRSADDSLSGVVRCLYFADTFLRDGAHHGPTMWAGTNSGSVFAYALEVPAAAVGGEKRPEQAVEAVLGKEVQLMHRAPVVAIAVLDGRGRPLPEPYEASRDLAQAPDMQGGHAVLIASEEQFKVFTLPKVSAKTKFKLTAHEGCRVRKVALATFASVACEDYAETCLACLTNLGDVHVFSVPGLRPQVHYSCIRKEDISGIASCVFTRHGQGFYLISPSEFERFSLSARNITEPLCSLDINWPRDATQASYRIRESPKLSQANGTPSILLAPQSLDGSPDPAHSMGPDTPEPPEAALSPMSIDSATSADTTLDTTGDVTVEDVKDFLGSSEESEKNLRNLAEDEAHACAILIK
Sequence of UniProt Q71F56 (Q71F56 whole entry, looked up): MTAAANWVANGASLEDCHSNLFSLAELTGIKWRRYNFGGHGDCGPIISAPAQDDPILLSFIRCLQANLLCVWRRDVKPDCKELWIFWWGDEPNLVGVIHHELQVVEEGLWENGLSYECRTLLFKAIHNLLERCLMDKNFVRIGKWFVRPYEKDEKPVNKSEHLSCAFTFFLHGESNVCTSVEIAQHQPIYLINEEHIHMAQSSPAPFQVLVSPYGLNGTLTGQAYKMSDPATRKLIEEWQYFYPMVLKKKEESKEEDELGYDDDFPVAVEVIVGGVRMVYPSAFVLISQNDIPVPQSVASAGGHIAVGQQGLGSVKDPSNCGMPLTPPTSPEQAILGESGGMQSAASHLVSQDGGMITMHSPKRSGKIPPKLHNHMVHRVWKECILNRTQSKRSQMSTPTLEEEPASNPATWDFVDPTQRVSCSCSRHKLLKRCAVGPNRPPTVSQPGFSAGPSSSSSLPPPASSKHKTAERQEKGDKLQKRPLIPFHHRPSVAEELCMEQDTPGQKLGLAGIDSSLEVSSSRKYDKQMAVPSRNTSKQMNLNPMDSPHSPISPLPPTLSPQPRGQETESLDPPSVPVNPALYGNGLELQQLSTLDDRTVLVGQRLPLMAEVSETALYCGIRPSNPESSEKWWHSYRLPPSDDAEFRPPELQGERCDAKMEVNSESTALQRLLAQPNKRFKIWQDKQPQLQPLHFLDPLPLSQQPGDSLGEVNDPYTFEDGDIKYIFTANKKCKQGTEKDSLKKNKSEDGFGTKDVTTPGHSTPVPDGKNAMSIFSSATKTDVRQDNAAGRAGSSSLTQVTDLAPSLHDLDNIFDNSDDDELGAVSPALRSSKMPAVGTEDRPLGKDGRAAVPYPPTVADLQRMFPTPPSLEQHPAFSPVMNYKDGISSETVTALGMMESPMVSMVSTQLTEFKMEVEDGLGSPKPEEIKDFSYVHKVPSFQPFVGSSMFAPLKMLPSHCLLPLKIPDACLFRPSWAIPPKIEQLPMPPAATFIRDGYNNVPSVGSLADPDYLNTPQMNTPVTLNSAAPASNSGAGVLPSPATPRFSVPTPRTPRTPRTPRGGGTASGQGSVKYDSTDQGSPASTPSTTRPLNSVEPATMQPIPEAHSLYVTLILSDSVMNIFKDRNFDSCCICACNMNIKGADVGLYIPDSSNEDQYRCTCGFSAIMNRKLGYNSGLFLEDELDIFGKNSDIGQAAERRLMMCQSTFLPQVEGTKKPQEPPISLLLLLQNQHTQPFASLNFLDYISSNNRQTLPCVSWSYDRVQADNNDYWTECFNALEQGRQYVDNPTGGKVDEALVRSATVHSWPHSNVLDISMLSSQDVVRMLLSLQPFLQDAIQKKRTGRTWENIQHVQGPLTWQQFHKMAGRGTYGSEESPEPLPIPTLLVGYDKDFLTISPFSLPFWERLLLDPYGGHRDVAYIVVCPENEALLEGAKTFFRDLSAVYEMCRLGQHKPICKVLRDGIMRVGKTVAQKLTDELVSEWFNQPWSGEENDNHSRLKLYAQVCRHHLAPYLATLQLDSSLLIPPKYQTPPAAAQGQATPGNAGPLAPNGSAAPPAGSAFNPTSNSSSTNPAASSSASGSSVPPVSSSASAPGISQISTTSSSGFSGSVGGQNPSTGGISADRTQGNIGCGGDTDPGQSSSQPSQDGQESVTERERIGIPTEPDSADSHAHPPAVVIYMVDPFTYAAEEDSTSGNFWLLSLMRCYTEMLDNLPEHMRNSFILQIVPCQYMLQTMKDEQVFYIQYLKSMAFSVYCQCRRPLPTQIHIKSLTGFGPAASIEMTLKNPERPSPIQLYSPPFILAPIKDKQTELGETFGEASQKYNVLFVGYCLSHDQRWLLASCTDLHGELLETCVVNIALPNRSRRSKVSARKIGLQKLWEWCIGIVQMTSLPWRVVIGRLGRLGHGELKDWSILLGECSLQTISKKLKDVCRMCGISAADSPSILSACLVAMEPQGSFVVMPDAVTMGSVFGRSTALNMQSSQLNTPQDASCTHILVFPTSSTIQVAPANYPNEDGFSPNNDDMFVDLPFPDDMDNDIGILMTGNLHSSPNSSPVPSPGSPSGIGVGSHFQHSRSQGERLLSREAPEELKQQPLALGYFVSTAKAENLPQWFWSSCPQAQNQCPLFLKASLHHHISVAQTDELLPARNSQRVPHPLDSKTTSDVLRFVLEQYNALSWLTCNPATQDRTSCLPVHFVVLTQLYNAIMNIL
Sequence of UniProt Q9NZB8 (Q9NZB8 whole entry, looked up): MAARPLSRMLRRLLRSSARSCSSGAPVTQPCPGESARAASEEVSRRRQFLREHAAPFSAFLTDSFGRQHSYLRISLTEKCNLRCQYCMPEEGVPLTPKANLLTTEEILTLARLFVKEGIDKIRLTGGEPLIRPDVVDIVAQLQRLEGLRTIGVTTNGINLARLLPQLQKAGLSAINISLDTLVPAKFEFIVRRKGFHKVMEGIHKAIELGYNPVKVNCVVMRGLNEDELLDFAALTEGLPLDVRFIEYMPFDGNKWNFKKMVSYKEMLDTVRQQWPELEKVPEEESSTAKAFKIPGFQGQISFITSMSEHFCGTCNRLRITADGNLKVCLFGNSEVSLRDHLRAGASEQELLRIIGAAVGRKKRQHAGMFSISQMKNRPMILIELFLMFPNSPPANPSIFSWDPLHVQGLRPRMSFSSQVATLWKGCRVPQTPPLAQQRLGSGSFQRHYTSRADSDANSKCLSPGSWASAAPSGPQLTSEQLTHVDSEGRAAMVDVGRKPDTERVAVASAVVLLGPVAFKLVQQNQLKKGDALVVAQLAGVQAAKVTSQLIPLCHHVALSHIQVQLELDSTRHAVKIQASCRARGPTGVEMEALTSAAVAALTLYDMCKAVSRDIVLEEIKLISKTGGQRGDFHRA
Sequence of UniProt Q9H9A6 (Q9H9A6 whole entry, looked up): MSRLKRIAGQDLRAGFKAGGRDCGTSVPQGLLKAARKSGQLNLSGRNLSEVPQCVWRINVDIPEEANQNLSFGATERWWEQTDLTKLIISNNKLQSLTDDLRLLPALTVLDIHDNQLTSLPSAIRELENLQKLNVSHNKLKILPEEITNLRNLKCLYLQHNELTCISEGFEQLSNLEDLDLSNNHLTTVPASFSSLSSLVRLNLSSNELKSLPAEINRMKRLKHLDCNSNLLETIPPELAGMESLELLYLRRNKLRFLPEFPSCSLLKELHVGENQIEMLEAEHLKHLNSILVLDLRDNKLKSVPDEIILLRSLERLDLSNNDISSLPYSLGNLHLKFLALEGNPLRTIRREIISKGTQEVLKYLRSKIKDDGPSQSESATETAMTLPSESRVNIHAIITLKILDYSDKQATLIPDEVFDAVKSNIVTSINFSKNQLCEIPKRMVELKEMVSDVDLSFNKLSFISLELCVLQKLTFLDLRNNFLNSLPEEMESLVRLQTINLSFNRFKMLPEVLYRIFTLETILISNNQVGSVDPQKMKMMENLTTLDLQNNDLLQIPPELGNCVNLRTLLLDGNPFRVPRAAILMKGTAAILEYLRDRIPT
Sequence of UniProt Q9GZY8 (Q9GZY8 whole entry, looked up): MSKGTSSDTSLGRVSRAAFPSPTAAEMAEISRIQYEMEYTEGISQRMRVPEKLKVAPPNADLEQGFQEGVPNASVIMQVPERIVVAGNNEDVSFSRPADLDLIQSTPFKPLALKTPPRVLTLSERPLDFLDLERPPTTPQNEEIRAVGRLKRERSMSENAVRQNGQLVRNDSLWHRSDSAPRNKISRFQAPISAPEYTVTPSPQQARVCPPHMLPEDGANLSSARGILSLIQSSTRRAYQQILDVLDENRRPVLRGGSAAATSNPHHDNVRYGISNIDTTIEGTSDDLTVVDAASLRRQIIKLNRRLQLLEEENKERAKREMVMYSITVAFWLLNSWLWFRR
Sequence of UniProt O95777 (O95777 whole entry, looked up): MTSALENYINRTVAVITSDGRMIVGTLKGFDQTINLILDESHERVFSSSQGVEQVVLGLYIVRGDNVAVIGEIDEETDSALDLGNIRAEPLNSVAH

Compound in this assay: CN1CC[C@H](c2c(O)cc(O)c3c(=O)cc(-c4ccccc4Cl)oc23)[C@H](O)C1 [alvocidib]
Description: log2 fold change, soluble protein after heating vs DMSO (PISA); higher = thermal stabilisation; K562 lysate, 10 uM; active = over 0.2 and 3.5 SD of the protein, either way, in both replicates (recomputed). A digest of the protocol:
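The values are log-two fold changes in thermal stability compared with solvent controls and come from duplicates. They were obtained by TMTpro 16plex LC-MS/MS, with channel sums equalised, on the supernatant after 21,000xg for 90 min. That supernatant came from crude K562 extract at 1 mg/mL protein treated with 10 μM compound for 30 min, heated for 3 min across 48°C-58°C, pooled and brought to 0.5% NP-40 at 4°C.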
Take LARS2 (UniProt Q15031): the log2 fold change is 0.021 (inactive).
As to LYSMD3 (UniProt Q7Z3D4), the log2 fold change is -0.001 (inactive).
MARK3 (UniProt P27448): the log2 fold change is -0.071 (inactive).
As for MAP2K2 (UniProt P36507), the figure is 0.022 (inactive).
With MAD2L1BP isoform 3 (UniProt Q15013), the log2 fold change was 0.047 (inactive).
As for MOCS1 isoform 8 (UniProt Q9NZB8), the figure is -0.108 (inactive); as for LRRC40 (UniProt Q9H9A6), -0.009 (inactive).
MPZL1 (UniProt O95297): the log2 fold change was -0.01 (inactive).
As for MON2 isoform 5 (UniProt Q7Z3U7), the figure is 0.003 (inactive); as for LLGL1 (UniProt Q15334), 0.026 (inactive).
To MRPL10 isoform 2 (UniProt Q7Z7H8) belongs 0.024 (inactive).
To LIMS1 isoform 3 (UniProt P48059) belongs -0.014 (inactive).
Turning to MED12 isoform 2 (UniProt Q93074), the log2 fold change is -0.022 (inactive).
As for METTL7A (UniProt Q9H8H3), the figure is -0.079 (inactive).
To MED17 (UniProt Q9NVC6) belongs -0.001 (inactive); to LSM8 (UniProt O95777), -0.012 (inactive); to MFF isoform 2 (UniProt Q9GZY8), -0.046 (inactive).
LARS (UniProt Q9P2J5): the log2 fold change is 0.051 (inactive).
As for MAPK9 (UniProt P45984), the figure is 0.028 (inactive); as for MED13L (UniProt Q71F56), 0.042 (inactive).
Take MACROD1 (UniProt Q9BQ69): the log2 fold change is 0.12 (inactive).
As for MRPL46 (UniProt Q9H2W6), the figure is 0.125 (inactive).
